Hit rate of the full screen: of about 370,000 compounds, about 4,700 (1.3%) were called active.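 How the source made its calls: active means inhibition above the plate cutoff, the mean of all test compounds on that plate plus 3 SD (cut at about 35% in these data); inactive means the rest.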 For the sample, actives were picked, then their nearest neighbours and some compounds at random.
Assay: binders of r(CAG) RNA repeats, primary screen, biochemical, fluorescence (AID 651821);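 further: 0% = DMSO alone and 100% = 100 µM mitoxantrone as full dye displacement; higher means more dye released from RNA so lower well fluorescence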
Details: r(CAG) RNA repeat, TO-PRO-1 dye displacement fluorescence; at 3 µM; stronger effect = higher value

SMILES | inhibition
C=CCSc1nnc(N2C(=O)C(O)=C(C(=O)c3ccco3)C2c2ccc(F)cc2)s1 (configuration not stated) | 18.7% (inactive)
CCOc1ccc(NC(=O)CSc2nc3ccccc3c(=O)n2Cc2cccs2)cc1 | 1.43% (inactive)
CCN(CC(=O)NCc1cccs1)C(=O)c1cccc(S(=O)(=O)Nc2ccccc2OC)c1 | -2.88% (inactive)
CCOC(=O)c1cccc(NC(=O)CN(C)S(=O)(=O)c2ccc(-c3cocn3)s2)c1 | 2.95% (inactive)
CC(C)c1ccc(Nc2nnc(SCC(=O)c3nnc(-c4ccccc4)o3)s2)cc1 | 50.7% (active)
C[C@H](O)[C@@H]1C(=O)N2CCc3c([nH]c4c(-c5ccc6c(c5)OCO6)cccc34)[C@@H]2C[C@@H]1N(C)C(=O)c1ccco1 | 5.15% (inactive)
CC(C)c1nc(SCC(=O)Nc2cccc(C(=O)O)c2)c2c3c(sc2n1)CCCC3 | 69.3% (active)
Cc1cc(NS(=O)(=O)c2ccc(NC(=O)C(C)Oc3cccc(C)c3C)cc2)nc(C)n1 (configuration not stated) | 18.4% (inactive)
Cc1ccc(N(CCC(=O)O)S(=O)(=O)c2cccc(C(F)(F)F)c2)cc1 | 5.06% (inactive)
O=C(CSc1nnc(-c2ccccn2)n1-c1ccc(Cl)cc1)Nc1ccccc1-c1ccccc1 | 8.25% (inactive)
CCCCC(NC(=O)c1cccc(Br)c1)C(=O)O (configuration not stated) | 0.46% (inactive)
CC(C)(C)C1C/C(=C/c2ccco2)C(=O)/C(=C/c2ccco2)C1 (configuration not stated) | 44.8% (active)
O=C(Nc1cccc(F)c1)N1C2CCC1CC(O)(c1cccnc1)C2 (configuration not stated) | -2.98% (inactive)
COc1ccc(N(CC(=O)Nc2ccc(C)cc2C)S(=O)(=O)c2ccccc2[N+](=O)[O-])c(OC)c1 | 7.1% (inactive)
CCOC(=O)C1=C(C)NC(SC)=NC1c1ccccc1 (configuration not stated) | 0.67% (inactive)
COc1ccc(-c2nn(-c3ccccc3)cc2/C=C\C(=O)Nc2ccc(C(=O)O)cc2)cc1 | 83.7% (active)
OC(c1ccccc1)c1nc(/C=C/c2ccc(C(F)(F)F)cc2)cs1 (configuration not stated) | 3.22% (inactive)
COc1cccc(NC(=O)N(C)C[C@@H]2OCc3cn(nn3)CCCC(=O)N([C@@H](C)CO)C[C@H]2C)c1 | 1.49% (inactive)
COc1cc(NC(=O)c2ccccc2NS(=O)(=O)c2ccc(Cl)s2)cc(OC)c1 | 84.6% (active)
c1ccc(CN=C2Nc3ccccc3CS2)nc1 | -3.75% (inactive)
CCSc1nsc(NC(=O)Nc2cccc(C(C)=O)c2)n1 | 62.7% (active)

SMILES | inhibition
COc1cccc(NC(=O)COC(=O)c2ccc3ccccc3n2)c1 | 7.26% (inactive)
O=C(Nc1ccc2c(c1)CCC2)c1cccc(S(=O)(=O)N2CCN(c3ccc(F)cc3)CC2)c1 | 13% (inactive)
CC[C@@H]1Cc2cc(O)ccc2C2=C1c1ccc(O)cc1C[C@H]2CC | 6.76% (inactive)
Cc1cc2nc(-c3ccc(F)cc3)c(Cc3ccsc3)n2c(C)c1Br | 5.76% (inactive)
Cc1[nH]nc2c1C(c1ccc(Br)cc1)NC2=O (configuration not stated) | 2.38% (inactive)
COC(=O)C1[C@H]2SC(C)(C)C(C(=O)OC)N2C(=O)N1Cc1nc2ccccc2s1 (some centres not stated) | -2.88% (inactive)
Clc1cccc2c1C1CC2CCN1Cc1ccccc1 (configuration not stated) | 1.58% (inactive)
Cc1nnc(SC(C(=O)c2ccccc2)c2ccccc2)[nH]c1=O (configuration not stated) | 4.12% (inactive)
CN(C)Cc1cn(-c2ccc(-c3noc4c3C(=O)N(CC(=O)N3CCOCC3)CC4)cc2)nn1 | 4.11% (inactive)
CCc1ccc(OC(C)C(=O)Nc2ccc(S(=O)(=O)Nc3cc(C)on3)cc2)cc1 (configuration not stated) | 36.2% (active)
Cc1ccsc1-c1cc(C(=O)O)c2c(ccc3ccccc32)n1 | 9.82% (inactive)
Cc1ccc(F)c(S(=O)(=O)NC(=O)C2(C)CCN2C(=O)CCc2cccs2)c1 (configuration not stated) | 3.47% (inactive)
Nc1ccn([C@@H]2O[C@H](C(=O)N[C@H]3CCCCNC3=O)[C@@H](O)[C@H]2O)c(=O)n1 | -0.39% (inactive)
O=C(NCCc1c[nH]c2ccccc12)OCc1cn(-c2c(F)cccc2F)nn1 | 0.36% (inactive)
COc1ccc(CNS(=O)(=O)c2cc(Br)ccc2Br)cc1 | 2.67% (inactive)
CC(=O)C1=C(C)N(Cc2ccc(Cl)cc2)C(=S)NC1c1ccc(F)cc1 (configuration not stated) | 5.48% (inactive)
Cc1cccc(NC(=O)c2cc3c(C)nn(-c4ccccc4)c3s2)c1 | 11.1% (inactive)
C[C@@H](CN1C2=NC[C@@H](Cc3ccccc3)N2C[C@H]1Cc1ccc(O)cc1)NC(=O)CCC1CCCCC1 | 10.8% (inactive)
NNc1cccc(C=Cc2ccccc2)cc1=O | 40.1% (active)
CC1=CC=CC2=N/C(=N\S(=O)(=O)c3ccc(F)cc3F)c3ccccc3CN12 | -1.16% (inactive)
C=C(Cl)COC(=O)C1C2C=CC(C2)C1C(=O)O (configuration not stated) | -2.82% (inactive)

SMILES | inhibition
O=C(CSc1nnc(SCc2ccc(F)cc2)s1)Nc1ccc(C(=O)O)cc1 | 24.4% (inactive)
O=C(OC12CCCN(C1)/C(=C/c1cccnc1)C2)C1CCCC1 (configuration not stated) | -0.17% (inactive)
O=C(c1cccc(C(F)(F)F)c1)N1CC[C@H]2[C@H](CCCN2Cc2cc(F)cc(F)c2)C1 | -2.78% (inactive)
CCOC(=O)C1Sc2[nH]c(=O)sc2C(c2ccc(Cl)cc2)C1C(=O)OCC (configuration not stated) | 24.3% (inactive)
C=CCN(C(=O)[C@@H](CCCC)[C@@H](O)c1ccc(Cl)cc1)c1ccccc1 | -0.19% (inactive)
COc1ccc(NC(=O)C(c2ccncc2)n2c(=O)c(-c3cc4ccccc4[nH]3)nc3ccccc32)cc1 (configuration not stated) | 19.9% (inactive)
Cc1oc2c(F)c(F)c(F)c(F)c2c1S(=O)(=O)Nc1cccc(C(F)(F)F)c1 | 53.7% (active)
Cc1noc(C)c1S(=O)(=O)NCCc1ccc(S(N)(=O)=O)cc1 | 2.53% (inactive)
COc1ccccc1OCCn1c(SCC(N)=O)nc2ccccc21 | 1.66% (inactive)
CCCCOCCCNC(=O)C[C@H]1C[C@@]2(C(=O)OC)C(=C[C@H](C(C)(C)C)O[C@@H]2C)N(CCc2ccc(OC)c(OC)c2)C1=O | 2.98% (inactive)
Cc1ccc(C)c(NC(=O)CCS(=O)(=O)c2ccccc2)c1 | 5.79% (inactive)
COc1ccccc1/C=C/C=N/n1c(-c2ccc(Cl)cc2Cl)n[nH]c1=S | 36.1% (active)
Nc1ncnc2c1ncn2[C@@H]1O[C@H](C(=O)N[C@@H](CCc2ccccc2)C(=O)NCC(=O)N2CCOCC2)[C@@H](O)[C@H]1O | 4.42% (inactive)
O=C(NC1CCCC1)C1CSCCS(=O)(=O)N1Cc1ccccc1 (configuration not stated) | 4% (inactive)
COC(=O)C(C(=O)OC)c1ccccc1NS(=O)(=O)c1cccc2ccccc12 | 6.69% (inactive)
C[C@H]1CCC/C=C/C(=O)c2c(O)cc(O)cc2CC(=O)O1 | 6.03% (inactive)
Cc1ccccc1CSc1nnc(-c2ccccc2)c(=O)[nH]1 | 6.58% (inactive)
CCC(c1ccc(NC(=O)OC(C)(C)C)cc1)c1cc(OC)cc(OC)c1 (configuration not stated) | 3.19% (inactive)
NC(=O)Cc1ccc2sc(-c3ccccc3)nc2c1 | 1.7% (inactive)
Cc1ccc(-c2nnc(SCC(=O)Nc3ccc(Oc4ccccc4)cc3)n2Cc2ccco2)cc1 | 10.4% (inactive)
O=S1(=O)c2c(NCc3ccco3)cccc2Oc2ccccc2CN1Cc1cn(Cc2cccc(C(F)(F)F)c2)nn1 | 13.6% (inactive)

SMILES | inhibition
O=C(c1cc(-c2ccco2)nc2ccccc12)N(Cc1nnc(-c2ccc(Cl)cc2)o1)C1CC1 | 8.3% (inactive)
O=C(N/N=C/c1cc([N+](=O)[O-])ccc1O)/C(=C\c1cccs1)NC(=O)c1ccccc1 | 32.3% (inactive)
COC(=O)c1cc2c(c3c4ccccc4n(S(=O)(=O)c4cccc(C)c4)c13)C(=O)N(Cc1ccccc1)C2 | 15.1% (inactive)
COC(=O)c1ccc2nc(-c3ccc(OC)c(OC)c3)c(Cc3ccccc3)n2c1 | 9.92% (inactive)
Cc1cc(N2CCN(C(=O)OC(C)(C)C)C[C@H]2C)ccc1N1CCN(Cc2ccccc2)[C@H](C)C1 | 0.53% (inactive)
COc1ccc(C2C(C#N)=C(N)Oc3n[nH]c(C)c32)cc1CN1CCN(c2ccc(F)cc2)CC1 (configuration not stated) | 0.94% (inactive)
Cc1ccc(-n2c(SCC(=O)Nc3ccc(S(=O)(=O)Nc4nccs4)cc3)nnc2-c2cccnc2)cc1 | 60.1% (active)
COC(=O)C1=C(C)NC(=S)NC1c1ccc(OC)cc1 (configuration not stated) | 1.6% (inactive)
CCOc1ccccc1Nc1nnc(SCc2ccc(C(=O)OC)o2)s1 | 0.96% (inactive)
CSC1=NN(c2ccccc2)CN(c2ccccc2)N1C | 0.22% (inactive)
C=CCN1C(=O)[C@@H](CC(=O)NCCCCc2ccccc2)[C@]2(C(=O)OCC)CCCCC/C=C/12 | 3.6% (inactive)
Cc1ccc(Cc2nnc(SCC(=O)Nc3ccc(C)cc3C)[nH]c2=O)cc1 | 10.1% (inactive)
O=C1Oc2ccccc2C(=O)/C1=C/c1ccccc1O | 51% (active)
COC(=O)c1ccc(NC(=O)c2ccccc2NS(=O)(=O)c2ccccc2)cc1 | 74.1% (active)
Nn1c(SCC(=O)Nc2cccc3ccccc23)nnc1-c1cc(-c2ccc(F)cc2)n[nH]1 | 9.39% (inactive)
OC(c1ccccc1)c1nc(-c2cnc3ccccc3c2)cs1 (configuration not stated) | 16.2% (inactive)
CC(=O)O[C@@]1(C(C)=O)CCC2[C@H]3C=C(C)C4=CC(=O)CC[C@@]4(C)C3CC[C@]21C (some centres not stated) | 1.96% (inactive)
Cc1ccc(-c2nn(-c3ccccc3)cc2/C=C2\SC(=S)N(CCCCCC(=O)O)C2=O)o1 | 48.8% (active)
O=C(Nc1nc(-c2ccco2)c(-c2ccco2)s1)c1ccco1 | 70.5% (active)
